The list shows a part of the results. Results filed as inconclusive are left out. The source made the active and inactive calls. The call rests on the fitted dose curve; in most records, active means well fitted inhibition curve with a large enough effect; inconclusive means small, poorly fitted or top-dose-only effect; inactive means flat fitted curve, though single readings scatter.
Biological target: Thioredoxin reductase 1, cytoplasmic (Rattus norvegicus) (UniProt O89049)
Experiment: qHTS Assay for Inhibitors of Mammalian Selenoprotein Thioredoxin Reductase 1 (TrxR1): Hit Validation in Primary Screen
Conditions: recombinant TrxR1, NADPH fluorescence consumption, selenite substrate
Source text: The selenoprotein thioredoxin reductase (TrxR; EC 1.8.1.9) is a FAD containing homodimeric pyridine nucleotide-disulfide oxidoreductase with many cellular roles. Together with NADPH and its prime substrate thioredoxin (Trx), the enzyme forms the core of the Trx system. The mammalian Trx system exerts a wide spectrum of functions including redox regulation, antioxidant defense, regulation of transcription factors as well as support of cell growth and replication. Many of these functions involve the reduction of Trx, which may subsequently reduce a number of different substrates including ribonucleotide reductase, peroxiredoxins or NFkB. […]
Assay protocol: 2 uL of reagents (buffer in column 4 as negative control and 90 nM rTrxR1 in columns 1-3 and 5-48) were dispensed into Greiner black solid-bottom 1,536-well assay plates, followed by 1 uL of NADPH (400 uM final concentration) to each well. […] The plate was immediately transferred to a ViewLux high-throughput CCD imager (PerkinElmer), wherein kinetic measurements of NADPH fluorescence (Ex 340 nm, Em 450 nm) were acquired (8 minute kinetic read). Read 1 was utilized to assess the capacity of a compound to serve as an rTrxR1 substrate, i.e. a decrease in NADPH fluorescence compared to the no-compound background is an indication of a substrate behavior for that particular compound. […]

Chain of Thioredoxin reductase 1, cytoplasmic (Rattus norvegicus) (O89049 whole entry, looked up): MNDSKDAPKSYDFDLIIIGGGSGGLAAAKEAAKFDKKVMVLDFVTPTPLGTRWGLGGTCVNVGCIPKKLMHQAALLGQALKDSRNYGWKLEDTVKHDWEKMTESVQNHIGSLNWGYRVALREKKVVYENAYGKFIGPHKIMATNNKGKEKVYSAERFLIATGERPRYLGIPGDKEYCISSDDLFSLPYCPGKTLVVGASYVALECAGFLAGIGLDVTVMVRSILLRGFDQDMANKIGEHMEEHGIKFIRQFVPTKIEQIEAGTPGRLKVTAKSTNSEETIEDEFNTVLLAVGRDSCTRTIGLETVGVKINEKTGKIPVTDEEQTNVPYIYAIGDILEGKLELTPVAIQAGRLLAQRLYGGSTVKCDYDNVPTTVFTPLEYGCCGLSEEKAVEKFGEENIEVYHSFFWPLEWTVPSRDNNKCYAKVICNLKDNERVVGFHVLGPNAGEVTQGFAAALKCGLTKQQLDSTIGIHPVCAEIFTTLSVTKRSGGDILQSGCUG

COc1ccc(-c2nc(CS(=O)CC(=O)N3CCC4(CC3)OCCO4)c(C)o2)cc1 (stereo unspecified)
Potency: 7.52 µM (active)
